Assay outcomes (PubChem)
KAT2A inh = qHTS Assay for Inhibitors of GCN5L2 | GCN5L2 HAT assay, ThioGlo1 CoA-SH fluorescence | Histone acetyltransferase KAT2A (Homo sapiens), Q92830 | 390,000 tested, 0.21% active | AID 504327, 2011 | Potency, µM (doses to about 58.9 µM), for inactives: at the top dose activity change, negative = inhibition, usual class: inhibitors; further: on the % scale 0 is the no-effect control and ±100 the full control effect
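Free CoA generated was detected with ThioGlo1 (50uM) fluorescence at Ex340nm/Em540nm, read immediately and after 20 min at room temperature. Enzyme, 20 nM in HEPES pH 7.5 buffer, saw compounds 15 min before adding 75uM H3(1-25) peptide and 70uM acetyl-CoA.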
VDR inhibitor = Inhibitors of the vitamin D receptor (VDR): qHTS; Vitamin D3 receptor (Homo sapiens), P11473; AID 504847, 2011; 400,000 tested, 0.93% active; VDR-SRC2-3 peptide fluorescence polarization, 2 h; Potency, µM, inactives show max response, negative = inhibition, hits mostly inhibitors; further: on the % scale 0 is the no-effect control and ±100 the full control effect
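Reagent solutions, kept cold and dark, are dispensed first; compounds are then pinned in at 23 nl, plates briefly spun, and incubated 2 h at ambient temperature. Inhibition of VDR–SRC2-3 peptide binding is read by fluorescence polarization.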
PLK1 PBD inh = qHTS for Inhibitors of PLK1-PDB (polo-like kinase 1 - polo-box domain): Primary Screen; Plk1 PBD binding of FITC phosphopeptide, fluorescence polarization; Potency, µM, for inactives: max response, negative = inhibition, hits mostly inhibitors; 360,000 tested, 2.8% active; further: series mostly up to about 57 µM; on the % scale 0 is the no-effect control and ±100 the full control effect; nearly all actives have a fitted effect of over 65% in size
USP1-UAF1 inh = Inhibitors of USP1/UAF1: Primary Screen. Ubiquitin carboxyl-terminal hydrolase 1 (Homo sapiens), O94782. recombinant USP1/UAF1, Ub-Rhodamine cleavage fluorescence. Potency, µM (titrated, usually from 57.1 µM), for inactives: top-dose activity change, negative = inhibition, most hits filed as inhibitors. 390,000 tested, 0.23% active; further: on the % scale 0 is the no-effect control and ±100 the full control effect; nearly all actives have a fitted effect of over 60% in size
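Step one: compound is pinned into 1nM USP1/UAF1 in HEPES pH 7.8 buffer with TCEP. Step two: 15 min room-temperature incubation. Step three: Ub-Rho (150nM final) starts cleavage, tracked by fluorescence over six one-minute reads.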
TSG101-PTAP inh = qHTS Assay for Iinhibitors of HIV-1 Budding by Blocking the Interaction of PTAP/TSG101; AID 493005, 2010; Potency, µM (highest dose often 115 µM), for the others: top-dose activity change, negative = inhibition, usual class: inhibitors; Fluorescence polarization, FITC-PTAP peptide / Tsg101 binding; 340,000 tested, under 10 active; active means well fitted inhibition curve with a large enough effect in the main read-out, with a control signal flat, not every such curve was filed as active; inconclusive means small, poorly fitted or top-dose-only effect, or effect the other way, or a change in a side signal; inactive means no such curve, though single readings can be large or run the other way; further: % of control where 0% means no effect
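Fluorescence polarization binding of Tsg101 binding domain (10 uM final) to FITC-labeled PTAP peptide (50 nM final) in HEPES pH 7.5 buffer with NaCl, Tween 20, EDTA, TCEP. Compounds added before peptide; binding 20 min at RT.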
* hit, by the source's call; u = inconclusive; x = no result shown. Sampled rows, rich in hits. Any-hit rate of the full collection: about 3%. Unless noted, the call rests on the fitted dose curve; in most records, active means well fitted curve in the direction sought with a large enough effect; inconclusive means small, poorly fitted or top-dose-only effect, or another doubt; inactive means no such curve, though single readings can be large; an effect the other way counts as inactive or inconclusive. Potency means the concentration at half of the fitted maximal effect.

SMILES | KAT2A inh | VDR inhibitor | PLK1 PBD inh | USP1-UAF1 inh | TSG101-PTAP inh
COc1cccc(CS(=O)(=O)c2nnnn2CC(C)C)c1 | x | 1.1% | x | x | x
NC(CSS(=O)(=O)O)=NCCC12CC3CC(CC(O)(C3)C1)C2 | -0.6% | 39.8µM* | 11.9µM* | u | 1.0%
Cn1c(=O)c(Nc2ccc(O)cc2)c2c3c(cccc31)C(=O)c1ccccc1-2 | -18.9% | -15.3% | u | -6.2% | u
COc1ccccc1-c1cncnc1Nc1ccccc1 | u | 28.2µM* | x | x | x
COCCn1c(=O)c(-c2ccc(Cl)cc2)nc2cnc(N3CCOCC3)nc21 | -18.8% | -2.2% | x | x | x
COc1cc(C(=O)Nc2nc(C)c(Cc3ccc4c(c3)OCO4)s2)cc(OC)c1OC | -21.1% | u | 9.47µM* | -26.7% | -1.0%
S=C(Nc1cc(Cl)ccc1Cl)Nn1cnnc1 | -4.0% | 79.4µM* | 21.2µM* | -6.6% | -1.1%
O=C(COc1ccc(Cl)cc1Cl)NCCSc1ccc(Cl)cc1 | -3.3% | -13.2% | 2.99µM* | -6.8% | -8.4%
Cc1cc(C)cc(NC(=O)CN2C(=O)CCc3cc(S(=O)(=O)N4CCCCC4)ccc32)c1 | 3.3% | -6.4% | x | -4.5% | x
COc1ccccc1NS(=O)(=O)c1cc(NC(=O)c2cnccn2)ccc1N1CCOCC1 | -10.6% | 0.6% | -5.7% | -2.9% | -2.4%
O=C(/C=C/c1c(F)cccc1Cl)c1ccc(O)cc1 | -7.3% | 79.4µM* | -10.2% | -21.3% | -5.5%
Cc1cc(=O)n2nc(N3CCCC(C(=O)NCc4ccco4)C3)sc2n1 (stereo unspecified) | -10.5% | -0.7% | -2.5% | -7.6% | 0.0%
COc1cc(/C=C2/C(=O)N(c3ccc(Br)cc3)N=C2C)cc([N+](=O)[O-])c1O | 1.6% | x | x | x | x
Cc1ccc(CNC(=O)c2c(O)nc3ccccn3c2=O)cc1 | -1.2% | -6.3% | x | -8.8% | x
COc1cc(/C=C/C(=O)NC2CCCCC2)cc(OC)c1OC | u | u | 26.7µM* | -9.3% | 0.3%
NS(=O)(=O)c1ccc(NC(=S)N2CCN(Cc3ccc(Cl)c(Cl)c3)CC2)cc1 | -6.9% | -1.7% | -12.2% | -18.4% | -0.7%
CC(=O)Nc1ccc(NC(=O)CN2C(=O)CN(C)C(=O)c3ccccc32)cc1 | 0.1% | 3.3% | x | -7.5% | x
CCOC(=O)CSc1nnc(Cc2ccccc2)n1-c1cccc(Cl)c1 | -5.4% | -16.9% | -25.3% | -11.8% | -4.7%
Clc1ccc(OCCCCSc2ncccn2)cc1 | -0.5% | -13.5% | 29.9µM* | -9.0% | -6.5%
Cc1ccn2cc(-c3cccc(NC(=O)C(C)C)c3)nc2c1 | -0.9% | -14.5% | 21.2µM* | -12.0% | -10.1%
CCOc1ccc(CCNC(=O)CCCc2nnc3n(CC(C)C)c(=O)c4sccc4n23)cc1 | -14.5% | -4.1% | x | -9.4% | x
Cc1nn(CCC#N)c2nc(-c3ccccc3)cc(C(F)(F)F)c12 | -4.7% | -5.4% | -1.9% | -24.6% | -2.7%
Cc1cccc(C(C(=O)NC2CCCCC2)N(C(=O)c2csnn2)C2CC2)c1 (stereo unspecified) | -3.6% | 14.3% | 0.7% | -19.2% | -3.0%
c1ccc(Nc2ncncc2-c2ccoc2)cc1 | -10.1% | 56.2µM* | x | x | x
COc1ccccc1NS(=O)(=O)c1cc(NC(=S)NCCN2CCOCC2)ccc1N1CCOCC1 | -1.1% | 79.4µM* | 5.32µM* | 2.0% | -5.6%
COc1cccc(/C=C2/C(=O)NN(c3ccc(Br)cc3)C2=O)c1O | -20.4% | u | 7.52µM* | -28.2% | -2.7%
